# Laboratory results as given in PMC4336329 (PLoS ONE, 2015).
# The campaign covered roughly 310,000 compounds. About 14,000 (4.5%) showed an effect of 50% or more. The effect is printed as a negative number. This excerpt belongs to a sample that is enriched for strong results.
# Target: human ether-à-go-go-related gene (hERG) potassium channel (human, UniProt Q12809)
# Test: primary screen, population patch clamp on CHO cells stably expressing hERG; higher = less effect of the substance
# 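Note: peak tail current of the secondary pulse compared with the same well before compound.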
# Sequence of human ether-à-go-go-related gene (hERG) potassium channel (Q12809 whole entry, looked up): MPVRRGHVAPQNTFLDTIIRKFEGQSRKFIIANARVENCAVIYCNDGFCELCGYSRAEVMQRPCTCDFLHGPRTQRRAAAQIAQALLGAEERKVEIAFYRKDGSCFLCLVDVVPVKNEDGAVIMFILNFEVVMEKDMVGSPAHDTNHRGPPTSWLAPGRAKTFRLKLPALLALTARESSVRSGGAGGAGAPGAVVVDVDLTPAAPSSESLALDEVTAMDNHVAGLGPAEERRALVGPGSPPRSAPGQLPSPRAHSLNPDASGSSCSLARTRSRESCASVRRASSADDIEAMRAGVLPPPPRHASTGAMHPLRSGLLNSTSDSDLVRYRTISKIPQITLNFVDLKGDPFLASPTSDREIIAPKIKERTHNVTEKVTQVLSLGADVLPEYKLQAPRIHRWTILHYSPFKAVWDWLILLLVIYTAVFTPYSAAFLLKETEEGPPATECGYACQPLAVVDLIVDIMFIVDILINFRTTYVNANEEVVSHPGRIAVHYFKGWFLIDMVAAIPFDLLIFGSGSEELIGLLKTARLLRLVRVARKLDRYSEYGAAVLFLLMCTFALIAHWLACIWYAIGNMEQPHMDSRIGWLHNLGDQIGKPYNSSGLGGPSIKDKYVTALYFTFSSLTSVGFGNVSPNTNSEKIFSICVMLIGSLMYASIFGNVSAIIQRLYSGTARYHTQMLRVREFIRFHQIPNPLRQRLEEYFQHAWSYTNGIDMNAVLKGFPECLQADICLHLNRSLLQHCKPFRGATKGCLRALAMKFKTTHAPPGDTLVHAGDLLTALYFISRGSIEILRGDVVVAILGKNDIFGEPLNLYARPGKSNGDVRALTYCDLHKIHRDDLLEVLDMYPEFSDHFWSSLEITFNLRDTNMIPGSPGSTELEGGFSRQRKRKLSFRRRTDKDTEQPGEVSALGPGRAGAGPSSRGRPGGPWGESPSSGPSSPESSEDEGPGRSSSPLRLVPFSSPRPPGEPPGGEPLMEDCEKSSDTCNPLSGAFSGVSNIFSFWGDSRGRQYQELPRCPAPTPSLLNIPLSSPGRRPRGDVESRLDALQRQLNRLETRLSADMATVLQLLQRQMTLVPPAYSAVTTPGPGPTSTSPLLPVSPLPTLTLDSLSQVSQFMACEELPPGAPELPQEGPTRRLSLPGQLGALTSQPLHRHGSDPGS
row,Compound,"hERG current change (%, negative = inhibition) at 10uM"
1,Cc1nc(SCC(=O)NC2CCCCC2C)c(C#N)c(C)c1C (stereo not drawn),-7.03%
2,Cc1ccc(Nc2c(-c3ccc(C)o3)nc3cnccn23)cc1,4.98%
3,CCOC(=O)c1c(NC(=O)C2COc3ccccc3O2)sc2c1CCN(Cc1ccccc1)C2.Cl (stereo not drawn),0.603%
4,O=C(NC(=S)NCCc1ccccc1)c1ccco1,10.2%
5,Cc1onc(-c2c(Cl)cccc2Cl)c1C(=O)NCc1cccs1,-9.65%
6,COc1ccccc1CCC(=O)N(C)C1CCCN(Cc2ccccc2F)C1 (stereo not drawn),-28%
7,N#Cc1cc(F)c(N2CCNCC2)cc1Cl,3.42%
8,CCCCOCCCn1c(-c2ccco2)nc2nc3ccccc3nc21,-55.9%
9,O=C(c1nn(-c2ccccc2)c(=O)c2ccccc12)N1CCN(c2ccccn2)CC1,-16.5%
10,CS(=O)(=O)N1CCC(C(=O)Nc2cccc(C(F)(F)F)c2)CC1,-14.2%
11,COC(=O)CCC(=O)NC1CC(C)(C)Cc2c1cnn2-c1ccccc1 (stereo not drawn),-12%
12,O=C(NCCc1ccccc1)c1ccc2nc(N3CCOCC3)sc2c1,3.75%
13,O=C(CN1C(=O)c2ccccc2C1=O)NCc1ccncc1,-33.1%
14,O=C(CSc1nnc(CNC(=O)c2ccco2)o1)Nc1cccc(C(F)(F)F)c1,-48.3%
15,CCCNC(=O)N1CCC(Cc2ccccc2)CC1,16.6%
16,O=C(Nc1nccs1)c1cc2c(s1)CCCCC2,6.98%
17,Cc1ccc(Nc2nc(N)nc(CN3CCC(C)CC3)n2)c(C)c1,-57.8%
18,CCOC(=O)C1CCN(S(=O)(=O)c2ccc(NC(=O)OC)cc2)CC1,-56.5%
19,CN1CCN(CCCNC(=O)CCc2nnc3n(Cc4ccccc4Cl)c(=O)c4ccccc4n23)CC1,5.29%
20,CC1=C(C(=O)N2CCCCC2)C2(CCC(C)CC2)OC1=O (stereo not drawn),-6.74%
21,COCCNC(=O)c1c(N)n(/N=C/c2ccc(F)cc2)c2nc3ccccc3nc12,-0.595%
22,COc1ccc(-c2cn(-c3ccc(Cl)cc3)c3[n+]2CCCCC3)cc1.[Br-],-31.9%
23,CN(C)CCCN1C(=O)c2cccc3c(Br)ccc(c23)C1=O,-66.4%
24,O=C(O)CCN1CCc2ccccc2C1c1ccncc1 (stereo not drawn),13.2%
